Mtb MenB inh: blocks the Mycobacterium tuberculosis MenB enzyme; inhibition, % (concentration not given with the values); AID 540299; actives 0.43% (n = 100,000); P9WNP5; MenB enzyme assay, absorbance read-out; in the data active = inhibition above about 21%, passing the limit was not always enough
Target sequence (P9WNP5 whole entry, looked up): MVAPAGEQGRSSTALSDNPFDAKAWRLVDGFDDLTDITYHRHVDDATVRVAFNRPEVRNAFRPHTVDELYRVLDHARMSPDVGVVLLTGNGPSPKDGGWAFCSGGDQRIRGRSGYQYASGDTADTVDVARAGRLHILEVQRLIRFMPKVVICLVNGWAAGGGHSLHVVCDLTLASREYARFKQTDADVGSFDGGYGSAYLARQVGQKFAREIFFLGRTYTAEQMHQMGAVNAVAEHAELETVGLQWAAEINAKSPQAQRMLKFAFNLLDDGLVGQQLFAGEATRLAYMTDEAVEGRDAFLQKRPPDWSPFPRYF
Mtb MbtI inh: inhibitors of Mycobacterium tuberculosis siderophore enzyme MbtI; P9WFX0; purified MbtI enzyme, fluorescence intensity read-out; inhibition, % (no concentration beside the values); actives 0.89% (n = 100,000); in the data active = inhibition mostly above about 56%, no sharp cut-off; inactive = mostly below about 77%
PV pol inh: inhibitors of poliovirus RNA polymerase binding and polymerization | P03300 | poliovirus polymerase elongation, fluorescence polarization; hits give low values | % elongation, % (compound at 16.7 µg/mL) | actives 0.66% (n = 150,000); in the data active = % elongation below about 90%
The depositor's hits bear a star. This is a sample that favours compounds with a hit; in the whole collection about 1.4% have one here.

Results for Clc1ccccc1C1=NC2=S(O1)OC(c1ccccc1Cl)=N2 ?
Mtb MenB inh: 6; Mtb MbtI inh: 80*; PV pol inh: 96

Results for O=c1sn(-c2ccc(F)c(Cl)c2)c(=O)n1C1Cc2ccccc2C1 ?
Mtb MenB inh: 9; Mtb MbtI inh: 83*; PV pol inh: 95

What do the screens show for `CCOC(=O)c1sc(N)c(C#N)c1CSc1ncnc2sc(CC)cc12`?
Mtb MenB inh: -38; Mtb MbtI inh: 9; PV pol inh: 72

What do the screens show for `Cc1cc(NCCN2CCCCC2)c2ccc3ccccc3c2n1`?
Mtb MenB inh: -1; Mtb MbtI inh: inactive; PV pol inh: 69*

How did CCOCCCNc1ncnc2sccc12 do in these assays?
Mtb MenB inh: -14; Mtb MbtI inh: -11; PV pol inh: 83*

Results for CCNCC(=O)Nc1cc(C(F)(F)F)ccc1OCCOC ?
Mtb MenB inh: 5; Mtb MbtI inh: 1; PV pol inh: 109

Results for CC1Sc2nnc(Cc3ccc(Br)cc3)n2N=C1c1ccc(NS(C)(=O)=O)cc1 (stereo not drawn) ?
Mtb MenB inh: -30; Mtb MbtI inh: 26; PV pol inh: 78*

How did CC1(C)CC(=O)C=C(Nc2ccc(C(=O)O)cc2)C1 do in these assays?
Mtb MbtI inh: 1; PV pol inh: 105

Results for COc1ccc(CCNC(=O)c2ccc3c(c2)N(Cc2ccccc2F)C(=O)c2ccccc2S3(=O)=O)cc1OC ?
PV pol inh: 110

What do the screens show for `O=C(CC(=O)NCC1CCCO1)NCC1CCCO1` (stereo not drawn)?
Mtb MbtI inh: -13; PV pol inh: 100

What do the screens show for `CCOc1ccc(NC(=O)Cc2cccc3c(S(=O)O)cccc23)cc1`?
Mtb MenB inh: -22; Mtb MbtI inh: 65*; PV pol inh: 102

Results for CN(C)S(=O)(=O)c1ccc(C(=O)OCC(N)=O)cc1 ?
Mtb MenB inh: -6; Mtb MbtI inh: -6; PV pol inh: 103

Results for [N-]=C=C1C(=O)N(CCc2ccccc2)C(=O)[C@H]([n+]2ccccc2)[C@H]1c1ccc(Cl)cc1 ?
Mtb MenB inh: -1; PV pol inh: 69*

How did O=C(CCc1ccccc1)OCCN1CCCC1=O do in these assays?
Mtb MenB inh: 9; Mtb MbtI inh: 13; PV pol inh: 103

Results for Cc1cc2ccccc2n1-c1ccc(C(=O)N2CCC(C(=O)NC3CC3)CC2)s1 ?
Mtb MenB inh: -35; Mtb MbtI inh: -11; PV pol inh: 103

How did CCC(=O)Nc1cccc2cccnc12 do in these assays?
Mtb MenB inh: -9; Mtb MbtI inh: 6; PV pol inh: 102

What do the screens show for `CCCc1nnc(N)s1`?
Mtb MbtI inh: 2; PV pol inh: 104

Results for CCOc1cc(N2CCOCC2)c(OCC)cc1NC(=O)c1c(C)nn(-c2ccccc2)c1C ?
Mtb MenB inh: -10; Mtb MbtI inh: 124; PV pol inh: 109

How did CN(C(=O)CSc1nncn2c1cc1occc12)c1ccccc1 do in these assays?
PV pol inh: 107

What do the screens show for `Cc1cc(N2CCOCC2)cc(C)[n+]1[O-]`?
Mtb MenB inh: 46*; Mtb MbtI inh: 17; PV pol inh: 101

Results for CCc1cccc(NC(=O)C2CCCN(c3ncccn3)C2)c1 (stereo not drawn) ?
Mtb MenB inh: -38; Mtb MbtI inh: 0; PV pol inh: 105

How did Cc1ccc(Nc2nn3c(=O)c4cc5c(cc4nc3s2)OCO5)cc1Cl do in these assays?
PV pol inh: 105

What do the screens show for `O=S(=O)(c1cccc(-c2nn3c(-c4ccncc4)nnc3s2)c1)N1CCCCC1`?
Mtb MenB inh: 0; Mtb MbtI inh: 91; PV pol inh: 85*

Results for CC(C)(C)c1ccc(C(=O)Nc2c(C(=O)c3ccc(F)cc3)oc3ccccc23)cc1 ?
PV pol inh: 107

How did CN(C(=O)CSc1nncn2c1cc1sccc12)c1ccccc1 do in these assays?
Mtb MenB inh: 33*; Mtb MbtI inh: 6; PV pol inh: 98

Results for COc1ccc(C2C(C(=O)O)c3ccccc3C(=O)N2C)cc1 (stereo not drawn) ?
Mtb MenB inh: -6; Mtb MbtI inh: -15; PV pol inh: 101

What do the screens show for `CN=Cc1cc(-c2ccccc2)oc1S`?
Mtb MenB inh: -155; Mtb MbtI inh: 53; PV pol inh: 101

How did COC(=O)CN(C)S(=O)(=O)c1ccc(Br)cc1 do in these assays?
Mtb MenB inh: 10; Mtb MbtI inh: 2; PV pol inh: 99

What do the screens show for `CCN(C(=O)C(C)C)c1ccccc1`?
Mtb MenB inh: -28; Mtb MbtI inh: -4; PV pol inh: 101

How did O=C(NCC1CCCO1)c1ccc(-n2ccc3ccccc32)s1 (stereo not drawn) do in these assays?
Mtb MenB inh: -24; Mtb MbtI inh: -125; PV pol inh: 99

From PubChem BioAssay
